Screening results: PubChem, The Scripps Research Institute Molecular Screening Center
PLC-gamma1 inh = PLC-gamma1 enzyme inhibitors, primary screen, biochemical, fluorescence, purified enzyme | 1-phosphatidylinositol 4,5-bisphosphate phosphodiesterase gamma-1 (Homo sapiens), P19174 | fluorogenic substrate | inhibition, % at 12.2 µM | 370,000 tested, 0.84% active | AID 720700, 2013; in the data active = inhibition above about 9.5%
UHRF1 binding = UHRF1 methylated DNA binding inhibitors, primary screen, counter-screen for MBD2 inhibitor project, biochemical, TR-FRET, human UHRF1, single concentration; inhibition, % at 4.4 µM; UHRF1 binding to methylated oligo; 370,000 tested, 0.75% active; in the data active = inhibition above about 21%;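 also: UHRF1 SRA domain binding a hemimethylated CpG hairpin DNA probe; 0% = median of test compound wells and 100% = reference inhibitor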
LEDGF integ inh = blockers of LEDGF/p75-dependent integrase strand transfer – biochemical, TR-FRET, high throughput, primary screen | HIV-1 integrase (with human LEDGF/p75) | inhibition, % at 3.7 µM | 370,000 tested, 0.64% active | TR-FRET IN-LEDGF/p75 DNA integration, Eu/Cy5 | AID 743269, 2014;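 active = inhibition above the screen-wide mean plus 3 SD, cut at about 13% in these data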;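 also: signal is the Cy5 over europium emission ratio at 671 and 618 nm; 0% = plate median of compound wells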
PLC-beta3 inh = human PLC-beta3 inhibitors, primary screen, biochemical, fluorescence. inhibition, % at 12.2 µM. Purified PLC-beta3, fluorogenic substrate. 370,000 tested, 0.18% active. AID 720704, 2013. 1-phosphatidylinositol 4,5-bisphosphate phosphodiesterase beta-3 (Homo sapiens), Q01970; in the data active = inhibition above about 11%;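 also: 0% = median of compound wells on plate and 100% = full blocker control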
MBD2 DNA inh = inhibitors of MBD2 binding to methylated DNA, primary screen, biochemical, TR-FRET, DNA-binding domain, human; MBD2 binding to methylated oligonucleotide; inhibition, % at 4.4 µM; 370,000 tested, 0.31% active; Methyl-CpG-binding domain protein 2 (Homo sapiens), Q9UBB5; in the data active = inhibition above about 13%
IN multimer act = HIV-1 IN multimer formation enhancers, counter-screen for LEDGF/p75 integration inhibitor project, biochemical, TR-FRET; 2,000 tested, 17% active; shares compounds with LEDGF integ inh; TR-FRET HIV-1 integrase multimerization; activation, % at 7.7 µM; in the data active = activation above about 8.9%
TR-FRET interf = TR-FRET optical interference artefacts, confirmation, artefact control for LEDGF/p75-dependent integration inhibitor project, biochemical, HIV-1 IN multimerization; shares compounds with LEDGF integ inh; TR-FRET optical interference counterscreen; inhibition, % at 7.7 µM; 2,000 tested, under 10 active;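 active = inhibition above the mean over all tested compounds plus 3 SD, which no compound reached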;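 also: 0% = integrase with antibodies and DMSO and 100% = antibodies without integrase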
IN-LEDGF confirm = inhibitors of HIV-1 IN-LEDGF/p75 DNA integration, confirmation, biochemical, TR-FRET; shares compounds with LEDGF integ inh; TR-FRET LEDGF/p75-dependent HIV-1 integration; inhibition, % at 3.7 µM; 2,000 tested, 36% active; in the data active = inhibition above about 14%
The depositor's hits bear a star; / = no result given. Most compounds without a hit are left out; they make up all but 2.3% or so of the library.

SMILES	PLC-gamma1 inh	UHRF1 binding	LEDGF integ inh	PLC-beta3 inh	MBD2 DNA inh	IN multimer act	TR-FRET interf	IN-LEDGF confirm
Cc1nnc(N/N=C/c2cc(C)n(-c3ccc(F)cc3)c2C)n1N	0	11	45*	-4	1	-2	10	-2
Cc1cc([N+](=O)[O-])ccc1NC(=O)Cc1ccc(F)cc1	1	-2	85*	6	-5	4	-14	2
COc1ccc(NC(=O)CN2CCC(NC(=O)C3CCCCC3)CC2)c([N+](=O)[O-])c1	1	0	18*	-1	-2	-2	8	2
CCC[C@H]1[C@@H](OC(=O)N2CCN(c3ccccc3)CC2)CC[C@@]23CCCN2C(=O)CCC[C@@H]13	-2	-2	3	3	4	/	/	/
S=C(Nc1cccnc1)NC1CCCCCCC1	1	1	-4	-2	2	/	/	/
CC(C)NC(=O)CSc1ccccc1C(=O)N1CCN(S(=O)(=O)/C=C/c2ccccc2)CC1	1	-1	-11	-9	0	/	/	/
Nc1cc(=O)[nH]c(SCC(=O)Nc2cccc([N+](=O)[O-])c2)n1	-1	1	56*	0	2	1	-7	1
Cc1ccc(/C=C2\Oc3cc(OCC(=O)NN)ccc3C2=O)o1	-60	2	21*	-97	3	8	-28	14*
COc1ccc(C(=O)NCCN2C(=O)C3C4C=CC(C4)C3C2=O)cc1OC (centres undefined)	3	0	1	4	-1	/	/	/
COc1cc(-c2cc(=O)c3c(O)c(OC)c(OC)c(O)c3o2)ccc1O	-3	-3	25*	-4	-1	27*	-136	22*
Cc1ccc(CN2CCCCC(NC(=O)c3ccc(F)c(F)c3)C2=O)cc1 (centres undefined)	0	-3	2	2	-4	/	/	/
COC(=O)C1C(O)=C(C=Nc2ccc(N)cc2)C(=O)CC1(C)C (centres undefined)	2	4	40*	-1	-4	2	-12	-6
O=C(COC(=O)Cc1ccsc1)NCc1ccccc1	-1	1	30*	2	3	2	-8	-1
Cn1c(SCCc2ccc([N+](=O)[O-])cc2)nccc1=O	-2	2	60*	4	3	0	0	0
COC(=O)CCCn1cc(CN2CC=CS2(=O)=O)nn1	-2	11	-3	0	11	/	/	/
CCOc1ccc(S(=O)(=O)Nc2cc(SCC(=O)O)c(O)c3ccccc23)cc1	-6	-6	25*	-20	-4	2	-7	43*
CN[C@H]1C[C@H]2c3[nH]c4cccc(-c5cccc(F)c5)c4c3CCN2C(=O)[C@H]1[C@H](C)O	-201	-2	-3	-260	1	/	/	/
N=C(N)c1ccc(N)cc1	1	0	0	2	2	/	/	/
CC(C)NC(=O)C1(C)CSCC(=O)N1CCOc1ccccc1 (centres undefined)	6	-1	6	4	1	/	/	/
Cc1nnc(N/N=C/c2c(Cl)cccc2Cl)n1N	5	6	35*	5	-2	0	2	-10
CN(c1ccc(C(=O)COC(=O)C2CC2)cc1)S(C)(=O)=O	0	2	31*	4	2	0	0	1
